Assay in all cases: log2 ratio of Biotin-Ahx-Ub-VS probe labelling (fragment/DMSO); higher = less target engagement (more negative = stronger competition), active = hit call of the paper (q ≤ 0.05, log2 ratio ≤ -1)
What all share (settings): compound concentration: 200 uM; treatment time: 3 h

The target in assay [1] is T1, USP19 (UniProt O94966).
T1 sequence (whole entry): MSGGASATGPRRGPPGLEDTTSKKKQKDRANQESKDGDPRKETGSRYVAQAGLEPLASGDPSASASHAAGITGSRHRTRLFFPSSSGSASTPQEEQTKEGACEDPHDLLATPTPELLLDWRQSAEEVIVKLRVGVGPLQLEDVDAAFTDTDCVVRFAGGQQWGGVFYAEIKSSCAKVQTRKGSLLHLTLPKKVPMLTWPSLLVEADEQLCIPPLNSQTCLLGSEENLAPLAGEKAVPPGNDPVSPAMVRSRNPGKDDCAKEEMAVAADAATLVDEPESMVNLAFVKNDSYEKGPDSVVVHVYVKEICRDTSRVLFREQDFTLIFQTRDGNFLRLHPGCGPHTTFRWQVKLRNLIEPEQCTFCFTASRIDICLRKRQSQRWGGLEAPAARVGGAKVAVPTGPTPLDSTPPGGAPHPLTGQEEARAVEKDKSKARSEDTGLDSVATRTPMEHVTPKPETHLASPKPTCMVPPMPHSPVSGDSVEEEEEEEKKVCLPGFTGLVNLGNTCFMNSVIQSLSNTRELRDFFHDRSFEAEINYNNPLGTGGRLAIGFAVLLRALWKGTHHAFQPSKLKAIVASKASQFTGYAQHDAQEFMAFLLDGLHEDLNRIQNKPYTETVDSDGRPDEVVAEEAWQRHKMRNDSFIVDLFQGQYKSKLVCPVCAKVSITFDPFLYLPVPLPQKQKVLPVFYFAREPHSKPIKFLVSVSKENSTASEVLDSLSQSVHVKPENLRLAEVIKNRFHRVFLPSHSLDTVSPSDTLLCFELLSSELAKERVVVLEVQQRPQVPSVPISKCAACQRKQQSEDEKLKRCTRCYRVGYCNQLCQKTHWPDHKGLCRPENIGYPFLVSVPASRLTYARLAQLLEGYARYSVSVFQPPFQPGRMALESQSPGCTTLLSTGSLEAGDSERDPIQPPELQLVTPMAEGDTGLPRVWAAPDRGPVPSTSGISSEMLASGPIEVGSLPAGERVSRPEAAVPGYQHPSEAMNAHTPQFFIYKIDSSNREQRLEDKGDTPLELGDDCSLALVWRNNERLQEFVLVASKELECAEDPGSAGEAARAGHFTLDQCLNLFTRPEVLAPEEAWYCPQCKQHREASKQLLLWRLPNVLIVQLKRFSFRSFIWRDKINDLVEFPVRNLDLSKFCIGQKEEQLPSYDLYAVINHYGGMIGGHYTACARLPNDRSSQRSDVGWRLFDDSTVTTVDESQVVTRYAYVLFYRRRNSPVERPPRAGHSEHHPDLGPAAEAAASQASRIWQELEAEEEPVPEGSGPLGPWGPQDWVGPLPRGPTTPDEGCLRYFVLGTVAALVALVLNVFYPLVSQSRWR
The gist of the method: (§1)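 HEK293T lysate, 495 µg per sample in Tris/CHAPS/IGEPAL buffer with protease inhibitors, was treated in triplicate with fragment at 200 µM or vehicle for 3 h and then with Biotin-Ahx-Ub-VS at 0.5 µM final for 1 h. Labelled DUBs were NeutrAvidin-enriched, digested with LysC and trypsin, and run by diaPASEF LC-MS/MS. Spectronaut label-free quantities were global-median-normalised, and values are average log2 fragment/vehicle ratios by unpaired t-test on proteins with ≥2 unique peptides.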

In assay [2] the target is T2, USP22 (UniProt Q9UPT9).
T2 sequence (whole entry): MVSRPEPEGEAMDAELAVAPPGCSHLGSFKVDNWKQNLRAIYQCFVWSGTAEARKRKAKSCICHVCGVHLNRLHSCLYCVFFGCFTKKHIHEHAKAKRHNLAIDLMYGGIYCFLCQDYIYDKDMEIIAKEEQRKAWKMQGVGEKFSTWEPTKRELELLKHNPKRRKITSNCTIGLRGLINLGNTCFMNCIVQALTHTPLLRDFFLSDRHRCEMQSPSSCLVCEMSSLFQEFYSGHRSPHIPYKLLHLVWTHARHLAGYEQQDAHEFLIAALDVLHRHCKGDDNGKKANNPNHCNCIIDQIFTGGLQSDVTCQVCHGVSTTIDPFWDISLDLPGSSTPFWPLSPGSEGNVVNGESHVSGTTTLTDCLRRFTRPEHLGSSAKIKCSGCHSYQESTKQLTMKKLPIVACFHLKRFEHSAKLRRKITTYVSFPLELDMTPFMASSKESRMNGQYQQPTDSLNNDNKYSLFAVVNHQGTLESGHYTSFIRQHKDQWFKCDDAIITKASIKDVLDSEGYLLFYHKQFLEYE
Summed up:
as §1

Assay [3] addresses USP24 (UniProt Q9UPU5). Summed up: as §1
Assay [4] addresses T3, USP25 (UniProt Q9UHP3).
T3 sequence (whole entry): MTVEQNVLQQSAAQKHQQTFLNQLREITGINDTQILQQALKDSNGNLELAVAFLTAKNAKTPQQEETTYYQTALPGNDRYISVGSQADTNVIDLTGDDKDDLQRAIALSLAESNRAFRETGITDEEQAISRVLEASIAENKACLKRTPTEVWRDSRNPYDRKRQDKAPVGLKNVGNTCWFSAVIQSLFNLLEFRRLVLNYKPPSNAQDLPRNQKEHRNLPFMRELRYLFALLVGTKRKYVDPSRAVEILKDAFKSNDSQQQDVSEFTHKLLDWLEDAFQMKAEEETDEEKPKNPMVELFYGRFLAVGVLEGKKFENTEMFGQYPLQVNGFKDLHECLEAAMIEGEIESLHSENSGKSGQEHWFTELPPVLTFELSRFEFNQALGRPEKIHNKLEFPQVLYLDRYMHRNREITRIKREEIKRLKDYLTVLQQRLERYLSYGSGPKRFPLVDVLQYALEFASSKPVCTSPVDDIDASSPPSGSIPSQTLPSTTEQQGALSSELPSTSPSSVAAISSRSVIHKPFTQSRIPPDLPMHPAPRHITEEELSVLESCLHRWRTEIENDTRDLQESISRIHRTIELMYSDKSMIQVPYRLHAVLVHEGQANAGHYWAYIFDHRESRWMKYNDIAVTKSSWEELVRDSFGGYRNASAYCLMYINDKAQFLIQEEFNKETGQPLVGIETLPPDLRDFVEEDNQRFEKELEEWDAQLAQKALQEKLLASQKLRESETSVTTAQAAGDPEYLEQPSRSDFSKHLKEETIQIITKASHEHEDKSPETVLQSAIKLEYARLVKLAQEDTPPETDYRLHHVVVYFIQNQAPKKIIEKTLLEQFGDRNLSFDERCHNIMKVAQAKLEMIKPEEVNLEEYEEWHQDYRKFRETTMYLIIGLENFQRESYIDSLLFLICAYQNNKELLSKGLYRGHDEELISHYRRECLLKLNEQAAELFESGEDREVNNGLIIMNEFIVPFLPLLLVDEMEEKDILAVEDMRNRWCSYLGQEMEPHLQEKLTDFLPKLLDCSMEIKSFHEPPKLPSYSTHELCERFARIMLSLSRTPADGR
Summed up: as §1

Assay [5] has as its target T4, USP28 (UniProt Q96RU2).
T4 sequence (whole entry): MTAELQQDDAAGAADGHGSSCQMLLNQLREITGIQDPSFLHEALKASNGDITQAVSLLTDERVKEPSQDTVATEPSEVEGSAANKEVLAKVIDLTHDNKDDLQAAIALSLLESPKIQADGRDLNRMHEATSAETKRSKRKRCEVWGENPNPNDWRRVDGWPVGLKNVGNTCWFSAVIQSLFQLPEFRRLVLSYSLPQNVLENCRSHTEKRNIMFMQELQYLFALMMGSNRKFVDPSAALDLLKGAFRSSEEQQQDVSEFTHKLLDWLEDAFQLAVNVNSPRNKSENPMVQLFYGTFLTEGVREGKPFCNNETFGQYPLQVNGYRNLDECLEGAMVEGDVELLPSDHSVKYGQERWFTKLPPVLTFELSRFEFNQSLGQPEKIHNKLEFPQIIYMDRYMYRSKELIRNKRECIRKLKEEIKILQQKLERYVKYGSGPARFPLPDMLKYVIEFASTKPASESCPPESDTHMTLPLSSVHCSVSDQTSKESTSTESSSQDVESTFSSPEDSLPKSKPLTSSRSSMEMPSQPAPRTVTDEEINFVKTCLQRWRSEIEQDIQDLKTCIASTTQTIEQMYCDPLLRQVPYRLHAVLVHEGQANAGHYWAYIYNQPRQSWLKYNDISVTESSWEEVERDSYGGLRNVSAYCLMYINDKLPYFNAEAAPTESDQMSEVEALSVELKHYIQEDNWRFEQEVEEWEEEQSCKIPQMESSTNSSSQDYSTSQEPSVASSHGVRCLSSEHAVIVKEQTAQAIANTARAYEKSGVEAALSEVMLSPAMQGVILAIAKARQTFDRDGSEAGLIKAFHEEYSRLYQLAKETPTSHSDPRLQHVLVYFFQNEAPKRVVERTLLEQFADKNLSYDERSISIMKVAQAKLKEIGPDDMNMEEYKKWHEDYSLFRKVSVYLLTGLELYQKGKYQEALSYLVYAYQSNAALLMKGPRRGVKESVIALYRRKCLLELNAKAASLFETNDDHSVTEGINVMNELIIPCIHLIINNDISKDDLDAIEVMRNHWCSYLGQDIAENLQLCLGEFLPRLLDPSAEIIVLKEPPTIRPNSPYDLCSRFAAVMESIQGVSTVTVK
The gist of the method: as §1

Unmarked numbers belong to inactive results.

Chain of USP24 (Q9UPU5 whole entry): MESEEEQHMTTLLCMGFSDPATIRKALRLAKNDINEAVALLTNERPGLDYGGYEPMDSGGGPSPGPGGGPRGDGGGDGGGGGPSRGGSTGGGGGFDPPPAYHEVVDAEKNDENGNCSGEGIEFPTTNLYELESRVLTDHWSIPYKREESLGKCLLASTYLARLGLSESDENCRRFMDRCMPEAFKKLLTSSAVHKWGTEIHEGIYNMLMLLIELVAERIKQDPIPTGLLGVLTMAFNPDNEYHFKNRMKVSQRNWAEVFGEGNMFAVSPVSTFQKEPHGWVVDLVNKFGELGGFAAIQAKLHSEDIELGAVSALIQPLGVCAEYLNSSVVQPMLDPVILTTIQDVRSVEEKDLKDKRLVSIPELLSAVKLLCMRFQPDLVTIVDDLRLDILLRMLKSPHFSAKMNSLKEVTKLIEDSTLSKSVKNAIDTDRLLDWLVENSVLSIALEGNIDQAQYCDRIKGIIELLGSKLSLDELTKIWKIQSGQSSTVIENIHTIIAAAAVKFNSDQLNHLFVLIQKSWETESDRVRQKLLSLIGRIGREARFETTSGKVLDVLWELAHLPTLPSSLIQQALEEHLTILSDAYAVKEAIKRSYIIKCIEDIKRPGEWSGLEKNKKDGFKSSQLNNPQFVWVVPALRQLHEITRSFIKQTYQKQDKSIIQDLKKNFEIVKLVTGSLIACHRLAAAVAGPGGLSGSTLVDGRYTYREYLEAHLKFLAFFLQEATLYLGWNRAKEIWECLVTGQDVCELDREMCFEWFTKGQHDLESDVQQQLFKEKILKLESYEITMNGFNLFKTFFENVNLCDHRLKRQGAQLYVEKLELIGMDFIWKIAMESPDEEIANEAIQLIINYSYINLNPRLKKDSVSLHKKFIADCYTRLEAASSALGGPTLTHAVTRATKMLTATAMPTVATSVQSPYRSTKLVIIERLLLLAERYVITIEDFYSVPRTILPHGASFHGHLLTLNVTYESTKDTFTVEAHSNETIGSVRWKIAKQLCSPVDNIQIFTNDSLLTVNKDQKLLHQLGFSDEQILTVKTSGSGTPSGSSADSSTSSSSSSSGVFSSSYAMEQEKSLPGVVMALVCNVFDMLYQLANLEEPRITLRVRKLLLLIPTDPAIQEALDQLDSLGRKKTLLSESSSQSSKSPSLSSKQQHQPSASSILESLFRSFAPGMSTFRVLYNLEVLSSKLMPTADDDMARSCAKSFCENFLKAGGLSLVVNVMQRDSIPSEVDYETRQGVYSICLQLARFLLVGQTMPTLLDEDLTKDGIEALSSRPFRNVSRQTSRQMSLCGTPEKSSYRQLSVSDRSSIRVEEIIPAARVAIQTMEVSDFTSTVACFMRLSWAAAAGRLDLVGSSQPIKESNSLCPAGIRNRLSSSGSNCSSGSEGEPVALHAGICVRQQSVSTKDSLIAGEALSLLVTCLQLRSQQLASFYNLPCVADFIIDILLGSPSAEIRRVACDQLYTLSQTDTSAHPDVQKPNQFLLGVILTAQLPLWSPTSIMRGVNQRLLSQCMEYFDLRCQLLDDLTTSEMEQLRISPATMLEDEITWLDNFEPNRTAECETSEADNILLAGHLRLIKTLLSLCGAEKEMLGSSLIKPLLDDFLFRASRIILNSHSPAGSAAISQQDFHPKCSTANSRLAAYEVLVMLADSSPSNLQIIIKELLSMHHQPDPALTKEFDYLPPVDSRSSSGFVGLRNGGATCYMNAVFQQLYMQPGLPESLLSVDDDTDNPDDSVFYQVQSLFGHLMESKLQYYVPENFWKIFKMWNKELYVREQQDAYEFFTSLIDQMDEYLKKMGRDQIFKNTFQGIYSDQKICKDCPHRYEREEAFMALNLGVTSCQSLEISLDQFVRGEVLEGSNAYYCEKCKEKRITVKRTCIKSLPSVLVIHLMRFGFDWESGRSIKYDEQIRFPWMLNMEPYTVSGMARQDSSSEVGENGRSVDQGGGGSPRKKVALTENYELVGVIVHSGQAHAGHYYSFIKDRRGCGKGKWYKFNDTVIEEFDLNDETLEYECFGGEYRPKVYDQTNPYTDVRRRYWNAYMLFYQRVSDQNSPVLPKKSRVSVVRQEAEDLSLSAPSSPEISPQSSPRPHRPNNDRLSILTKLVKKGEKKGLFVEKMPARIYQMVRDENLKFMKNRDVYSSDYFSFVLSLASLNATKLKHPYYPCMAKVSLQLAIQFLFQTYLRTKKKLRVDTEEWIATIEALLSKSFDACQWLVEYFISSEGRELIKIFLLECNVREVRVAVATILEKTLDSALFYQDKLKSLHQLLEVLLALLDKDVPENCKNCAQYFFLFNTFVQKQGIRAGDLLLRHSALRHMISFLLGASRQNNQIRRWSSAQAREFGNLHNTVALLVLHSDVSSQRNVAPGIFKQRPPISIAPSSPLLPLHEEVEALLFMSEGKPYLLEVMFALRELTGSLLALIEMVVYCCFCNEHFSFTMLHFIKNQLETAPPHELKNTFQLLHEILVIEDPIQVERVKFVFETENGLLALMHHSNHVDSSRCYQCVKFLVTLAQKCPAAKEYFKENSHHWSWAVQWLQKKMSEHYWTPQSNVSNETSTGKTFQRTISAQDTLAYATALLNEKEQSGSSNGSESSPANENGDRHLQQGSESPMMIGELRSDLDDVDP

Take `O=C(CCl)Nc1ccc2c(c1)OC(F)(F)O2`: the “log2 ratio of Biotin-Ahx-Ub-VS probe labelling” value in assay [1] was -0.102; in assay [2] it was -0.358; in assay [3] it was -1.19 (active); in assay [4], -0.541; in assay [5] it was -1.3 (active).

The values are drawn from the supplement of paper PMC11732987, “Enantioselective OTUD7B fragment discovery through chemoproteomics screening and high-throughput optimisation” (Communications Chemistry, 2025).
